Assay results published in ChEMBL document CHEMBL4513148, “CO-ADD screening of Stellenbosch University (South Africa) compounds”.
The whole screen tested about 23,000 compounds, of which about 30 (0.1%) showed an effect of 50% or more. This excerpt belongs to a sample that is enriched for strong results. Entries with a potency or affinity are not part of this list.

system: Pseudomonas aeruginosa; conditions: Concentration 32 ug.mL-1; ASSAY_TEST Inhibition of Bacterial Growth; detection method Absorption (OD600); MEDIA CAMHB; plate type 384well; NBS; CORNING #3640; time 18 hr

| Structure (SMILES) | Inhibition |
| --- | --- |
| CC(C)(C)C(O)C(=O)NCCC(=O)NCCc1ccccc1 (stereo unspecified) | 40.95% |
| CC(C)(CO)[C@@H](O)C(=O)N/C=C/C(=O)NCCc1ccccc1 | 39.92% |
| CC(C)(COP(=O)(O)O)[C@@H](O)C(=O)NCCC(=O)NCCc1ccccc1 | 35.19% |
| CC(C)(CO)[C@@H](O)C(=O)NCCC(=S)NCCc1ccccc1 | 38.53% |
| CC(C)(CN)C(O)C(=O)NCCC(=O)NCCc1ccccc1 (stereo unspecified) | 51.6% |
| CC(CC(=O)NCCc1ccccc1)NC(=O)[C@H](O)C(C)(C)CO (stereo partly specified) | 72.5% |
